These results are taken from PubChem BioAssay AID1346378 (National Center for Advancing Translational Sciences (NCATS), 2018).

Among all 420,000 compounds or so, about 540 (0.13%) were called active. The sample holds actives, similar compounds and a random draw of the others, so the mix is not that of the screen. Values without a mark were called inactive. Rule as the data show it: active = activity change below about -50%; inconclusive = mostly about -30% to -49%; inactive = weaker than that.

Phosphatidylinositol 4-kinase type 2-alpha (Homo sapiens), sequence (Q9BTU6 whole entry, looked up): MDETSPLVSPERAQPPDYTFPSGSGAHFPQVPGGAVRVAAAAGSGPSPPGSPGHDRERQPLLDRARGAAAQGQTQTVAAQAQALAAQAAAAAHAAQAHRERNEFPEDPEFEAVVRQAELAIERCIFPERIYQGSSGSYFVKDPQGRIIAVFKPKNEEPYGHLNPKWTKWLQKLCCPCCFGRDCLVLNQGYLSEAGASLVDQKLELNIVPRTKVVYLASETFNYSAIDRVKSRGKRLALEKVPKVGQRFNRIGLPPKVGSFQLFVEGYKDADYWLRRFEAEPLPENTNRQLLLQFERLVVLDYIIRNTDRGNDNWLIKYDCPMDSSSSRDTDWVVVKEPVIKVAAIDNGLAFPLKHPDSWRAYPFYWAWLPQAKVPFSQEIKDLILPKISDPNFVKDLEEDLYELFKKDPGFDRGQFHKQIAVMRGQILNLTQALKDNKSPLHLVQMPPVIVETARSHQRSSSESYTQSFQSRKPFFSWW

This test has as its target Phosphatidylinositol 4-kinase type 2-alpha (Homo sapiens) (UniProt Q9BTU6). The test can be described thus: qHTS for small molecular inhibitors of PI4K2A.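 As to activity change, negative = inhibition: -100% = wells without enzyme as full effect.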 As to conditions: purified PI4K2A, ADP-Glo luminescence, 1 h; at 76.9 µM, hits give low values. An outline of the steps: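 Compounds are screened against recombinant PI4K2A using PI as substrate and ATP, the latter dispensed at 300 microM. Reactions run one hour at ambient temperature before ADP-Glo detection; full inhibition defined by wells lacking enzyme.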
With `O=C(COc1cccc(F)c1)Oc1ccc(C(=O)c2ccccc2)cc1`, the activity change, negative = inhibition was -2.11%.

Regarding `COC(=O)c1ccc(OC)c(Cn2c(=O)n(Cc3ccccc3)c(=O)c3c2c2cc(OC)ccc2n3C)c1`, the activity change, negative = inhibition is 4.84%.

`O=C1Cc2cc(S(=O)(=O)Nc3ccc(OC(F)(F)F)cc3)cc3c2N1CCC3`: the activity change, negative = inhibition was -2.44%.

For `COc1ccc(OC)c(NC(=O)C2CCCN(S(=O)(=O)c3ccc4c(c3)CCCC(=O)N4)C2)c1` (stereo not given), the activity change, negative = inhibition is -2.64%.

As to `O=C(C1CC1)N1CCc2cc(Br)cc(S(=O)(=O)N3CCN(c4ccccc4F)CC3)c21`, the activity change, negative = inhibition was -2.46%.

Consider `O=C(O)/C(=C/c1c(C(=O)O)[nH]c2cc(Cl)cc(Cl)c12)c1ccccc1`, for which the activity change, negative = inhibition was -3.01%.

Regarding `CCOc1ccc(NS(=O)(=O)c2ccc(N)cc2)nn1`, the activity change, negative = inhibition was -1.1%.

Regarding `Cc1ccc(Oc2c(C(F)(F)F)oc3c(CN4CCCCC4)c(O)ccc3c2=O)cc1`, the activity change, negative = inhibition is -2.18%.

For `N#Cc1c(N2CCCCC2)nc(N)c2c(N)nc(SCC(=O)O)cc12`, the activity change, negative = inhibition is -59.8% (active).

As to `CCC(C)NC(=O)Cn1c(=O)n(-c2ccc(Cl)cc2)c(=O)c2c3c(sc21)CCCC3` (stereo not given), the activity change, negative = inhibition was -10.3%.

With `CCN1CCN(C(=O)N[C@@H](C(=O)N[C@@H]2C(=O)N3[C@@H]2SC(C)(C)[C@H]3C(=O)O)c2ccccc2)C(=O)C1=O`, the activity change, negative = inhibition was 2.58%.

Regarding `COc1ccccc1N1CCN(C2C(=O)c3ccccc3N2C(C)=O)CC1` (stereo not given), the activity change, negative = inhibition is 2.81%.

As for `NCC[C@H](O)C(=O)N[C@@H]1C[C@H](N)[C@@H](O[C@H]2O[C@H](CN)[C@@H](O)[C@H](O)[C@@H]2O)[C@H](O)[C@@H]1O[C@H]1O[C@H](CO)[C@@H](O)[C@H](N)[C@@H]1O`, the activity change, negative = inhibition result was “inactive”.

`OCC1OC(n2cnc3c(N4CCCC4)ncnc32)C(O)C1O` (stereo not given): the activity change, negative = inhibition was -0.936%.

As for `CC(C)Oc1ccc(/C=N/NC(=O)c2nnn(-c3nonc3N)c2CN(C)C2CCCCC2)cc1`, the activity change, negative = inhibition is -0.0382%.

Consider `Cc1ccc(CCNC(=O)c2ccc3c(c2)N(Cc2cc(C)ccc2C)C(=O)c2ccccc2S3=O)cc1` (stereo not given), for which the activity change, negative = inhibition was 3.89%.

Consider `CCOC(=O)c1c(C)[nH]c(C)c1S(=O)(=O)N1CCC(C(=O)Nc2ccc(C)c(Cl)c2)CC1`, for which the activity change, negative = inhibition is 0.586%.

In the case of `CC(=O)c1c(C)n(S(=O)(=O)c2ccc(Cl)cc2)c2ccc(NS(=O)(=O)c3ccc(Cl)cc3)cc12`, the activity change, negative = inhibition was 2.95%.

With `COc1ccc(C2=NC3(CCCCC3)N(CC(=O)Nc3ccc(C(C)C)cc3)C2=O)cc1`, the activity change, negative = inhibition was -3.85%.

As to `CCC(=O)Nc1ccc2nc(SCC(=O)N3CCc4ccccc43)sc2c1`, the activity change, negative = inhibition was -5.07%.

In the case of `CC(C)CNc1ncnc2c1nnn2C`, the activity change, negative = inhibition was 1.45%.

Turning to `CN[C@@H]1[C@@H](O)[C@@H](O[C@@H]2[C@H](O)[C@H](O[C@H]3OC(CN)=CC[C@H]3N)[C@@H](N)C[C@H]2N)OCC1(C)O` (stereo not given in full), the activity change, negative = inhibition was 3.62%.

With `O=C(Nc1c(C(=O)N2CCN(c3ccc(F)cc3)CC2)oc2ccccc12)c1ccco1`, the activity change, negative = inhibition was -1.83%.

Consider `COc1cccc(/C=N/NC(=O)C(=O)N2CCCC2)c1`, for which the activity change, negative = inhibition was -2.13%.

For `CCN(CCCNC(=O)c1ccc(Sc2ccc(C)cc2)c(NC(C)=O)c1)c1cccc(C)c1`, the activity change, negative = inhibition is 2.25%.

Regarding `CCOC(=O)c1cc2c(=O)n3ccccc3nc2n(CCCOC)c1=NC(=O)C(C)(C)Oc1ccc(Cl)cc1`, the activity change, negative = inhibition is -2.85%.

As to `O=C(Oc1ccc(-c2nc(-c3ccccn3)no2)cc1)c1ccccc1`, the activity change, negative = inhibition was -59.2% (active).

Consider `CC(C)(C)OC(=O)N1CCC(c2c(C(=O)Nc3ccc4c(c3)OCO4)cnn2-c2ccccc2)CC1`, for which the activity change, negative = inhibition was -3.37%.

Regarding `CCOc1ccc(C(NC(=O)c2cc(OC)c(OC)c(OC)c2)c2cc(Cl)c3cccnc3c2O)cc1` (stereo not given), the activity change, negative = inhibition is -3.07%.

On to `Cc1cccc(C)c1NC(=O)c1ccc(N)cc1`, for which the activity change, negative = inhibition is 2.75%.

`CCCc1nn2c(=O)cc(COC(=O)c3ccc(NC(=O)C(C)Oc4ccccc4)cc3)nc2s1` (stereo not given): the activity change, negative = inhibition was -2.75%.

Turning to `CCOCCCNC(=O)c1c(NC(=O)Cc2coc3ccc(C)cc23)sc2c1CCC2`, the activity change, negative = inhibition is -1.23%.

Turning to `COc1ccccc1CNC(=O)CCn1c(=O)c2ccccc2n(CC(=O)Nc2ccc(Br)cc2F)c1=O`, the activity change, negative = inhibition is 2.55%.

As for `CCCOC(=O)c1c(NC(=O)c2cc3nc(-c4ccc(OC)cc4)cc(C(F)(F)F)n3n2)sc2c1CCCC2`, the activity change, negative = inhibition is -1.38%.

For the molecule `O=c1ccc2c(-c3ccccc3S(=O)(=O)O)c3ccc(O)c(O)c3oc-2c1O`, the activity change, negative = inhibition is -68% (active).

For the molecule `Nc1ncnc2c1c(I)cn2[C@@H]1C[C@H](N)[C@@H](O)[C@H]1O`, the activity change, negative = inhibition was -21.5%.

Take `Cc1oc2ncnc(N3CCOCC3)c2c1C(=O)NCCc1ccccc1`: the activity change, negative = inhibition was 5.54%.

As to `CCCCOc1ccc(C(=O)N2CC(=O)Nc3ccc(Br)cc3C2c2ccc(F)cc2)cc1` (stereo not given), the activity change, negative = inhibition is 0.252%.

Take `CCOC(=O)c1cc2c(=O)n3ccccc3nc2n(Cc2ccco2)c1=NC(=O)c1ccc(F)cc1`: the activity change, negative = inhibition is -8.37%.

For `COc1cc(C(=O)N2CCN(c3ccc(Nc4ccc(C)cc4)nn3)CC2)cc(OC)c1OC`, the activity change, negative = inhibition is 1.58%.

Turning to `Cc1ccccc1OCc1nc2c3cnn(-c4ccccc4F)c3ncn2n1`, the activity change, negative = inhibition is -3.76%.

Take `Cc1cccc(-c2nnc(SCC(=O)N3CCCc4ccccc43)o2)c1`: the activity change, negative = inhibition was 1.17%.

In the case of `COc1ccc(-c2nnc(SCC(=O)Nc3ccc(C(C)C)cc3)nc2-c2ccc(OC)c(OC)c2)cc1OC`, the activity change, negative = inhibition is 0.608%.

Turning to `CCOC(=O)c1ccc(NC(=O)Cn2cc(S(=O)(=O)Cc3ccccc3F)c3ccccc32)cc1`, the activity change, negative = inhibition is -0.867%.

For the molecule `CCCc1c2oc(C(=O)O)cc(=O)c2cc2c(=O)cc(C(=O)O)n(CC)c12`, the activity change, negative = inhibition is 0.586%.

`CCOC(=O)c1ccc(N2C(=O)c3[nH]nc(-c4ccccc4)c3C2c2ccc(C(C)C)cc2)cc1` (stereo not given): the activity change, negative = inhibition is 4.25%.

Turning to `CCC(=O)N1CCc2cc(S(=O)(=O)NC(C(=O)NCCc3ccc(C)cc3)C(C)C)ccc21` (stereo not given), the activity change, negative = inhibition was -3.91%.

For the molecule `Cc1ccc(C(=O)COC(=O)C(Cc2c[nH]c3ccccc23)NC(=O)c2ccc(Br)cc2)cc1` (stereo not given), the activity change, negative = inhibition is 1.44%.

On to `COc1ccc(/C=C/c2nc(C#N)c(NCc3ccc(F)cc3)o2)cc1OC`, for which the activity change, negative = inhibition is 3.37%.

Consider `COc1ccc(Cl)cc1NC(=O)CSc1nc(=O)[nH]c2c1CCCC2`, for which the activity change, negative = inhibition is 3.81%.
